SARS PLpro yeast: SARS-CoV PLP inhibition in yeast; Potency, µM (series often up to 32.9 µM), inactives show at the top dose activity, positive = growth rescue, most hits filed as activators; S. cerevisiae expressing SARS-CoV PLpro, growth rescue; 330,000 compounds, 0.19% hits; AID 485353; note: potency is the fitted concentration of half-maximal effect; 0% is about no effect; nearly all actives have a fitted effect of over 55% in size
Cycloheximide cs: affects cycloheximide protein synthesis inhibition readout, counter-screen; cell reporter, cycloheximide protein synthesis inhibition counterscreen; max response, %; 300,000 compounds, 12% hits; in the data active = max response mostly above about 13%, no sharp cut-off; inactive = mostly below about 14%; note: read at 38.3 µM for the half of the compounds with a filed dose; 0% is about no effect
Shiga toxin inh: blocks Shiga toxin action in Vero cells. Vero cells, Shiga toxin protein synthesis inhibition reporter. inhibition, % at 38.7 µM. 290,000 compounds, 9.2% hits; in the data active = inhibition mostly above about 28%, no sharp cut-off; inactive = mostly below about 43%; note: 0% is about no effect
LmPK inh: LmPK (Leishmania mexicana) enzyme inhibition; Q27686; purified LmPK, Kinase-Glo ATP luminescence, 1 h; Potency, µM (top dose mostly 57.5 µM), without a hit: at the top dose activity change, negative = inhibition, actives largely listed as inhibitors; 290,000 compounds, 0.37% hits; AID 1721; active = well fitted curve in the direction sought with a large enough effect; inconclusive = small, poorly fitted or top-dose-only effect, or another doubt; inactive = no such curve, though single readings can be large; an effect the other way counts as inactive or inconclusive; note: potency is the fitted concentration of half-maximal effect; % is set by controls: 0 for no effect and ±100 for the full control effect
Target sequence (Q27686 whole entry, looked up): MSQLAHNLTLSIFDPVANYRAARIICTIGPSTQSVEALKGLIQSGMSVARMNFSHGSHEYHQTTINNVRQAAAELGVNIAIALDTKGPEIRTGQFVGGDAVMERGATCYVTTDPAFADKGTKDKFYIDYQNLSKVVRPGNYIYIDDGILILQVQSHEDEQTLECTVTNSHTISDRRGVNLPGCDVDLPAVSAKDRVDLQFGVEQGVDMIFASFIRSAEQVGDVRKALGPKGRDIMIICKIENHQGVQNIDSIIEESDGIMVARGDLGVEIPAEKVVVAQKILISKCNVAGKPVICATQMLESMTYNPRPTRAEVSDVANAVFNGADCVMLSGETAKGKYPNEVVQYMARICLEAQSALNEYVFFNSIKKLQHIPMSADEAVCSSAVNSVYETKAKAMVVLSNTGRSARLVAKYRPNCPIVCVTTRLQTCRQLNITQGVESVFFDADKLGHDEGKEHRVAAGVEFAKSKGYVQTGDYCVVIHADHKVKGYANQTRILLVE
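Purified LmPK (0.1 nM) converted ADP (0.1 mM) to ATP with PEP (0.5 mM) in imidazole buffer pH 7.2 with KCl and MgCl2, 1 h at room temperature. ATP was read by Kinase-Glo luminescence; data normalized to uninhibited and no-enzyme controls.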
Tb PYK inh: inhibitors of Trypanosoma brucei pyruvate kinase. 410,000 compounds, 0.12% hits. TbPYK enzyme, Kinase-Glo Plus ATP luminescence, 45 min. Potency, µM (series often up to 76.8 µM), inactives show at the highest dose activity, negative = inhibition, hits mostly inhibitors. AID 624173; active = well fitted curve in the direction sought with a large enough effect; inconclusive = small, poorly fitted or top-dose-only effect, or another doubt; inactive = no such curve, though single readings can be large; an effect the other way counts as inactive or inconclusive; note: potency is the fitted concentration of half-maximal effect; % is set by controls: 0 for no effect and ±100 for the full control effect; nearly all actives have a fitted effect of over 50% in size
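Glycolytic pyruvate kinase of T. brucei was incubated with substrate, test compound and 130 uM ADP for 45 minutes at room temperature. Luminescent Kinase-Glo Plus signal was measured after 10 minutes.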
NS1 function inh: influenza NS1 inhibition; Potency, µM (highest dose often 46.1 µM), inactives show top-dose activity, positive = more growth; 270,000 compounds, 0.4% hits; AID 2326; note: potency is the fitted concentration of half-maximal effect; actives are rising curves; nearly all actives have a fitted effect of over 50% in size
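S. cerevisiae expressing influenza A NS1, grown in glucose, washed, then diluted 1:100 into pH 6.0 -URA galactose medium with 23 nl compound. Growth recovery read as OD600; NS1-free strain serves as control.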
Starred values were filed as active, the others as inactive; ? = inconclusive; nt = no result shown; + = active, no number; [ ] = remark or other dose. Many of the other results were omitted from the sample, so hits are more common in it than they were. Unless noted, calls come from the whole dose curve.

SMILES | SARS PLpro yeast | Cycloheximide cs | Shiga toxin inh | LmPK inh | Tb PYK inh | NS1 function inh
COc1cccc(CN(C)C(=O)CNC(=O)c2ccc3c(c2)OCO3)c1OC | 5% | 9 | -5 | -2% | -2% | -3%
Cc1cccc2sc(NC(=O)c3ccc(Cl)s3)nc12 | 1% | 16 | -2 | -4% | 4% | 2%
CCc1cccc(NC(=O)c2cnn(-c3ccccc3)c2C)c1 | -13% | 45* | 137* | -16% | -10% | -73%
O=C1c2ccccc2NC(c2cccc([N+](=O)[O-])c2)N1O (stereo not drawn) | 9% | -2 | -5 | -4% | -10% | -35%
CCOC(=O)c1ccc(CSc2nnc(N)s2)cc1 | -3% | 39* | 92* | -15% | -1% | -13%
O=C(NC(=S)Nc1c(F)cc(F)cc1Br)c1ccc2c(c1)OCCO2 | 0% | 28* | 84* | 1% | -4% | 1%
Clc1cccc(CSc2ncn(-c3ccccc3)n2)c1 | -35% | 23* | 35* | 6% | 1% | -21%
Cc1ccc(SCCN2CCC(C)CCC2=O)cc1 (stereo not drawn) | 8% | 29* | 38* | -7% | -4% | 1%
CCC(Oc1ccc(F)cc1)C(=O)Nc1nc2c(s1)CCCC2 (stereo not drawn) | nt | nt | nt | nt | -1% | nt
Cc1ccc(C(=O)N/C(=C/c2ccco2)C(=O)Nc2cccc(C(=O)O)c2)cc1 | 4% | 22* | 28 | -6% | ? | ?
COc1ccccc1NC(=S)NC(=O)CCc1ccccc1 | 7% | 11 | 10 | -3% | -1% | -12%
Cc1cc(C(=O)NCc2ccc3c(c2)OCO3)ccc1[N+](=O)[O-] | -1% | 25* | 23 | -1% | -2% | 10%
CN(C(=O)c1nn(C)c2c1CSc1ccccc1-2)c1ccccc1Cl | 7% | 25* | 33* | -10% | -4% | -3%
O=C/C(=C\Nc1ccccn1)c1nc2ccccc2o1 | -22% | 27* | + | 3% | 2% | -9%
Cc1cc(Cl)ccc1NC(=S)NCc1ccccc1 | -1% | 2 | -4 | 4% | -2% | -12%
O=C(Nc1ccc2oc(-c3ccc4ccccc4c3)nc2c1)c1ccccc1F | nt | nt | nt | nt | 3% | nt
COc1ccccc1-n1cnc2cc(NCc3ccccc3O)ccc21 | 0% | 22* | 70* | -7% | -7% | -4%
C[C@@]12C(=O)NCC(=O)N1[C@@H]1c3cc(Br)ccc3OC[C@@H]1[C@@H]2c1ccccc1 | 5% | nt | nt | nt | -8% | nt
O=C(C[C@H]1C/C=C\CC[C@H](Cc2ccc(F)cc2)C(=O)O[C@H](c2ccccc2)CNC1=O)N[C@H](CO)Cc1ccccc1 | 1% | nt | nt | nt | -3% | nt
Cc1ccc(N/C=C2\CCCCC2=O)nc1 | 0% | 58* | 107* | -22% | -2% | 1%
Cc1sc2c(c1C)c(=O)n(-c1ccc(Cl)cc1)c(=O)n2CC(=O)c1ccccc1 | nt | nt | nt | nt | 4% | nt
COc1ccc(-c2nnn(CC(=O)Nc3ccc4c(c3)OCCO4)n2)cc1OC | -4% | nt | nt | nt | 5% | nt
CN(C)CCNc1ncnc2c1cnn2-c1cccc(Cl)c1 | nt | nt | nt | nt | -7% | nt
Cc1cccc(N(C)C(=O)c2cnn(-c3ccccc3)c2C)c1 | -3% | 24* | 40* | -7% | 3% | -2%
CC(=O)Nc1ccc(NC(=O)CCc2ccc(C)o2)cc1 | -1% | 2 | -6 | 8% | 2% | -3%
SMILES | SARS PLpro yeast | Cycloheximide cs | Shiga toxin inh | LmPK inh | Tb PYK inh | NS1 function inh
COc1ccc(CNC(=O)c2cc3ccccn3n2)cc1OC | nt | nt | nt | nt | 1% | nt
CCOC(=O)c1sc(N)c(C(=O)Nc2ccccc2OC)c1C | 5% | 8 | -24 | 3% | -8% | nt
Cc1cc(C(=O)O/N=C(\N)c2ccc(C(C)(C)C)cc2)no1 | -1% | 33* | 42* | 1% | -1% | 1%
CC1(C)CC(=O)C(C=Nc2ccc3cn[nH]c3c2)=C(O)C1 | 4% | 13 | 74 | -1% | -11% | 1%
CSc1ccccc1C(=O)Nc1ccc2c(c1)OCO2 | -1% | 23* | 26* | -22% | -2% | -10%
CNC(=O)C1CCN(C(=O)N2CC(C)Oc3ccc(Cl)cc32)CC1 (stereo not drawn) | nt | nt | nt | nt | 1% | nt
O=C(CN1CCSc2ccccc21)NCCCc1ccccc1 | 0% | 37* | 86* | 0% | -2% | nt
Cc1cc(C)n(-c2nc(NCCCO)c3c4c(sc3n2)CCCC4)n1 | -3% | 18* | 43 | 15% | -4% | -105%
CCC(C)c1ccc(OCc2ccc(C(=O)OC)o2)cc1 (stereo not drawn) | 0% | 101* | 149* | -2% | -1% | 2%
COc1ccc(NC(=O)N2CCc3ccccc32)cc1 | -15% | 29* | 38 | 13µM* | ? | -47%
O=C(/C=N/NC(=O)c1ccccc1Br)c1ccccc1 | -1% | 46* | 81* | -6% | 7% | -8%
COc1ccc(CC(=O)Nc2c(C(=O)N3CCN(c4ccccc4F)CC3)oc3ccccc23)cc1OC | nt | nt | nt | nt | -1% | nt
CCc1ccc(OCCNC(=O)c2ccco2)cc1 | -7% | 34* | 52* | 0% | -1% | -29%
CCc1ccc(NC(=O)CSC2=Nc3ccccc3C3=NC(CC(=O)NCc4ccc5c(c4)OCO5)C(=O)N23)cc1 (stereo not drawn) | nt | nt | nt | nt | -2% | nt
Nc1cc(C(F)(F)F)ccc1S(=O)(=O)Nc1cccc2c1NCCC2 | nt | -7 | -4 | nt | nt | nt
COc1ccc(NS(=O)(=O)c2cccc(C(=O)NCC3(N(C)C)CCCCC3)c2)cc1 | -9% | nt | nt | nt | -3% | nt
COc1ccc(C/C(C)=N/NC(=S)Nc2ccccc2)cc1 | 11µM* | 42 | 86* | 0% | -16% | -22%
O=C(O)c1ccc(N=Nc2c(O)[nH]c3ccc(Br)cc23)cc1 | -2% | 56* | 111* | 4% | -9% | 7%
O=C(NCc1cccc(C(F)(F)F)c1)c1c[nH]c(=O)s1 | nt | nt | nt | nt | -7% | nt
Cc1cc(C)c(C(=O)COC(=O)c2cccc(S(=O)(=O)NCc3ccccc3)c2)cc1C | 15% | 23* | 11 | -2% | -16% | 26%
CCc1ccc2oc(-c3ccc(OC)cc3)cc(=Nc3c(C)n(C)n(-c4ccccc4)c3=O)c2c1 | -9% | 63* | 127* | 3% | -1% | nt
Cc1sc(NC(=O)C2=COCCO2)nc1-c1ccc(Cl)cc1 | -2% | nt | nt | nt | -3% | nt
COc1ccc(-c2cc3ccccc3oc2=O)cc1NC(=S)NC(=O)c1ccc2c(c1)OCCO2 | 6% | 63* | 115* | 1% | 2% | 13%
O=C(NCCc1ccc(F)cc1)c1ccc(Cl)c(S(=O)(=O)N2CCOCC2)c1 | -6% | nt | nt | nt | -4% | nt
COc1ccc(C2C(C(=O)c3ccccc3)=C(C)Nc3nc4ccccc4n32)c(OC)c1 (stereo not drawn) | -6% | 31* | 43* | -1% | 0% | 18%
Cc1ccc(Nc2nc(CSc3nnc(-c4ccccc4)n3C)cs2)cc1 | -25% | 32* | 52* | 2% | 2% | -4%
Cc1ccc(N/C=C/C(=O)c2ccco2)c(O)c1 | -6% | 60* | 70* | -12% | -3% | 3%
CNC(=O)N(O)C1N(/N=C/c2ccccc2O)C(=S)SC1(C)C (stereo not drawn) | 0% | 15* | 28 | 7% | 1% | -3%

Screening data (PubChem)
